# Source: PubChem BioAssay (NCATS)
# Values without a mark were called inactive. Records with an inconclusive call do not appear. A call without a number means that no potency is given here. Activity calls are given as the source filed them. Unless noted, the call rests on the fitted dose curve; in most records, active means well fitted curve in the direction sought with a large enough effect; inconclusive means small, poorly fitted or top-dose-only effect, or another doubt; inactive means no such curve, though single readings can be large; an effect the other way counts as inactive or inconclusive.
# What was measured:
# [1] = system: Zika virus NS2B-NS3 protease (unlinked complex); assay: Primary screen GU Rhodamine qHTS for Zika virus inhibitors: Unlinked NS2B-NS3 protease assay (AID 1347159); further: nearly all actives have a fitted effect of over 60% in size
# Procedure, shortened: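 Noncovalent NS2B hydrophilic domain–NS3 protease domain complex (25 nM) preincubated 15 min at room temperature with compounds (up to 114 microM) in 10 mM Tris-HCl pH 8.0, 0.01% Tween 20; 1.5 microM Rhodamine110 substrate added, fluorescence change over 15 min fitted to Hill equation.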
# [2] = system: Zika virus NS2B-NS3 protease (linked construct); assay: Primary screen NINDS Rhodamine qHTS for Zika virus inhibitors (AID 1347160); further: nearly all actives have a fitted effect of over 55% in size
# Procedure, shortened: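 Purified linked NS2B-NS3 protease (NS2B hydrophilic domain joined to NS3 protease by flexible linker), 25 nM in 10 mM Tris-HCl pH 8.0, 0.01% Tween 20. Compounds titrated, 15 min preincubation at room temperature; 1.5 microM Rhodamine110 substrate, FITC fluorescence change over 15 min.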
# [3] = biological target: Calcium and integrin-binding protein 1 (Homo sapiens) (UniProt Q99828); assay: Primary qHTS for Identification of Calcium Integrin Binding Protein 1 (CIB1) Competitor (AID 1508620);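 further: GST tagged CIB1 binding a fluorescein labelled alphaIIb integrin peptide tracer; top concentration of the series differs between compounds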
# Procedure, shortened: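 Fluorescence polarization competition: CIB1-GST (1 uM final) preincubated with compound 15 min at room temperature, then FITC-labeled alphaIIb peptide (100 nM final) added for another 15 min. Polarization read at Ex 480/Em 540.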
# [4] = biological target: Cytochrome P450 2D6 (Homo sapiens) (UniProt P10635); assay: Cytochrome P450 family 2 subfamily D member 6 (CYP2D6) small molecule antagonists: luciferase biochemical (cell-free) qHTS assay (AID 1645840; active means well fitted curve in the direction sought with a large enough effect in the repeat runs; an effect the other way counts as inactive or inconclusive; further: nearly all actives have a fitted effect of over 55% in size; further: potency means the concentration at half of the fitted maximal effect)
# Procedure, shortened: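 P450-Glo luminescent screen: recombinant CYP2D6 enzyme–proluciferin substrate mix preincubated with compound 10 min at room temperature, then NADPH regeneration added for 1 h at room temperature. Detection reagent added for 20 min; luciferin light read as relative luminescence units.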
# [5] = biological target: Glutathione peroxidase 1 (Homo sapiens) (UniProt P07203); assay: Primary qHTS Assay for Inhibitors of Recombinant Selenoprotein Glutathione Peroxidase 1 (GPX1) (AID 1845191); further: nearly all actives have a fitted effect of over 65% in size
# Procedure, shortened: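 Recombinant GPX1 (10 nM final) was preincubated with compound for 30 min at room temperature, then reacted with 1 mM GSH, 0.5 mM CHP, 0.5 mM NADPH and 100 nM glutathione reductase; NADPH fluorescence (340/450 nm) was read at 0 and 15 min.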
# [6] = biological target: Phospholipid hydroperoxide glutathione peroxidase GPX4 (Homo sapiens) (UniProt P36969); assay: Primary qHTS Assay for Inhibitors of Recombinant Selenoprotein Glutathione Peroxidase 4 (GPX4) (AID 1845192); further: nearly all actives have a fitted effect of over 65% in size
# Procedure, shortened: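 GR-coupled readout: 100 nM GR, 1 mM GSH, 0.5 mM NADPH; NADPH fluorescence (ex 340/em 450 nm) read at t=0 and after 15 min RT. GPX4 200 nM, preincubated 30 min with compound; substrate 0.5 mM CHP.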
# [7] = biological target: Luciferin 4-monooxygenase (Photinus pyralis) (UniProt P08659); assay: Primary firefly luciferase (FLuc) qHTS assay for identification of artifact compounds. (AID 1845220); conditions: outcome: dose series up to 54.1 µM unless noted; further: nearly all actives have a fitted effect of over 60% in size
# Procedure, shortened: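 qHTS, 15 min compound preincubation with substrate (10 uM luciferin, 10 uM ATP) at RT, then 10 nM FLuc; 5 min; luminescence; % inhibition vs no-enzyme/DMSO controls, 4-parameter Hill fit.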
# [8] = Primary fluorescence-based thiol-reactive (MSTI) qHTS assay for identification of artifact compounds. (AID 1845221);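 further: thiol-reactive compounds lower the probe fluorescence signal; nearly all actives have a fitted effect of over 65% in size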
# Procedure, shortened: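 MSTI probe at 4 uM final in 2% DMSO/PBS pH 7.4; compounds, 1 h at room temperature in dark. Fluorescence Ex/Em 525/598 nm, normalised to Acetyl-MSTI and MSTI, fitted to 4-parameter Hill.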
# [9] = system: Nanoluciferase (engineered Oplophorus gracilirostris luciferase); assay: Primary Nanoluciferase (NLuc) qHTS assay for identification of artifact compounds. (AID 1845222)
# Procedure, shortened: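 Luminescence read-out of secreted NLuc in S16 cell conditioned medium (1:55); compounds tested with 15 min RT preincubation, then Nano-Glo substrate 1:100, 5 min. % inhibition vs no-enzyme and DMSO controls, 4-parameter Hill fit.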
# [10] = Primary redox qHTS assay for identification of artifact compounds. (AID 1845223)
# Procedure, shortened: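 Amplex Red (25 uM) and HRP (250 mU/mL) in HBSS, with compounds for 15 min, then 250 uM DTT for 30 min, room temperature, dark. Fluorescence 525/598 nm read; normalized to DMSO and 10 uM DA3003; Hill fit.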
# HaCat = assay: Cytotoxic Profiling of Annotated Libraries Using Quantitative High-Throughput Screening (AID 1296008); conditions: Five cell lines viability, CellTiter-Glo ATP luminescence, 48-72 h; max response: stronger effect = lower value; further: nearly all actives have a fitted effect of over 60% in size; further: potency means the concentration at half of the fitted maximal effect
# Procedure, shortened: (§1)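 Compounds were pin-transferred onto cells and incubated 48 or 72 hr at 37 degree Celsius, 95% humidity. CellTiter-Glo was added, plates sat 10 min at room temperature, then ATP-coupled luminescence was imaged as the viability read-out.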
# NIH3T3 = assay: as above; conditions: Five cell lines viability, CellTiter-Glo ATP luminescence, 48-72 h; max response: stronger effect = lower value
# Procedure, shortened: as §1
# C33A = assay: Primary qHTS to identify gynecologic anti-cancer compounds using libraries of approved drugs and bioactive compounds (AID 1345084); conditions: Gynecologic cancer cell panel viability, ATPlite luminescence, 48 h; series mostly up to 57.5 µM; further: nearly all actives have a fitted effect of over 55% in size
# Procedure, shortened: (§2)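 Cells, 1,000 per well, plated 16 h, then exposed 48 h at 37 C to compounds. Viability by ATPlite luminescence after 15 min at room temperature.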
# CASKI = assay: as above; conditions: Gynecologic cancer cell panel viability, ATPlite luminescence, 48 h; series mostly up to 57.5 µM
# Procedure, shortened: as §2
# Es-2 = assay: as above; conditions: Gynecologic cancer cell panel viability, ATPlite luminescence, 48 h; series mostly up to 57.5 µM
# Procedure, shortened: as §2
# HeLa = assay: as above; conditions: Gynecologic cancer cell panel viability, ATPlite luminescence, 48 h; series mostly up to 57.5 µM
# Procedure, shortened: as §2
# Hek293T = assay: as above; conditions: Gynecologic cancer cell panel viability, ATPlite luminescence, 48 h, control line for the selectivity index; series mostly up to 57.5 µM
# Procedure, shortened: as §2
# JEG-3 = assay: as above; conditions: Gynecologic cancer cell panel viability, ATPlite luminescence, 48 h; series mostly up to 57.5 µM
# Procedure, shortened: as §2
# OV90 = assay: as above; conditions: Gynecologic cancer cell panel viability, ATPlite luminescence, 48 h; series mostly up to 57.5 µM
# Procedure, shortened: as §2
# PA-1 = assay: as above; conditions: Gynecologic cancer cell panel viability, ATPlite luminescence, 48 h; series mostly up to 57.5 µM
# Procedure, shortened: as §2
# SKOV3 = assay: as above; conditions: Gynecologic cancer cell panel viability, ATPlite luminescence, 48 h; series mostly up to 57.5 µM
# Procedure, shortened: as §2
# Tov-21-G = assay: as above; conditions: Gynecologic cancer cell panel viability, ATPlite luminescence, 48 h; series mostly up to 57.5 µM
# Procedure, shortened: as §2
# Tov112D = assay: as above; conditions: Gynecologic cancer cell panel viability, ATPlite luminescence, 48 h; series mostly up to 57.5 µM
# Procedure, shortened: as §2
# CAOV3 = assay: as above; conditions: Gynecologic cancer cell panel viability, ATPlite luminescence, 48 h; series mostly up to 57.5 µM
# Procedure, shortened: as §2
# [11] = biological target: Luciferin 4-monooxygenase (Photinus pyralis) (UniProt P08659); assay: Biochemical firefly luciferase enzyme assay for NPC (AID 624030);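 further: purified P. pyralis luciferase at 10 nM with luciferin and ATP substrate; nearly all actives have a fitted effect of over 70% in size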
# Procedure, shortened: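 Counter-screen for direct inhibition of the luciferase enzyme by approved-drug library compounds, run at 10 nM enzyme in 50 mM Tris acetate (final). Luminescence was read within 5 min of enzyme-buffer addition and normalized to PTC124 versus DMSO (0%).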
# [12] = qHTS Assay for Identifying Gametocytocidal Compounds (AID 743244);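 further: actives lower the fluorescent signal which means gametocytes are killed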; conditions: P. falciparum 3D7 stage III-V gametocytes, alamarBlue, 72 h; max response: stronger effect = lower value
# Procedure, shortened: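 Stage III-V P. falciparum 3D7 gametocytes, 20,000 per well, were exposed to compounds for 72 h at 37C, 5% CO2. AlamarBlue was then added for 24 h and viability was read as fluorescence at Ex 525/Em 598 nm.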
# [13] = P-glycoprotein substrates identified in KB-8-5-11 adenocarcinoma cell line, qHTS therapeutic library screen (AID 1346987); further: nearly all actives have a fitted effect of over 65% in size
# Procedure, shortened: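 KB-8-5-11: colchicine-selected sub-line of KB-3-1 over-expressing P-gp; assay medium lacked colchicine. 72 h drug exposure at 37 degree C, CellTiter-Glo.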
# KB-3-1 = assay: Cytotoxic Profiling of Annotated Libraries Using Quantitative High-Throughput Screening (AID 1296008); conditions: Five cell lines viability, CellTiter-Glo ATP luminescence, 48-72 h; max response: stronger effect = lower value; further: nearly all actives have a fitted effect of over 60% in size; further: potency means the concentration at half of the fitted maximal effect
# Procedure, shortened: as §1
# astro = assay: Drug repurposing screens with cells derived from glioblastoma tumor samples (AID 1345199); conditions: viability, ATP luminescence, 48 h; series mostly up to 45.9 µM; further: nearly all actives have a fitted effect of over 40% in size
# Procedure, shortened: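 Four patient lines of CD133+ GBM neurospheres were screened at several concentrations; hits were retested in those lines plus three slower-growing GBM lines, using 48-hour treatment and ATP-based viability.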
# Sequence of Cytochrome P450 2D6 (Homo sapiens) (P10635 whole entry, looked up): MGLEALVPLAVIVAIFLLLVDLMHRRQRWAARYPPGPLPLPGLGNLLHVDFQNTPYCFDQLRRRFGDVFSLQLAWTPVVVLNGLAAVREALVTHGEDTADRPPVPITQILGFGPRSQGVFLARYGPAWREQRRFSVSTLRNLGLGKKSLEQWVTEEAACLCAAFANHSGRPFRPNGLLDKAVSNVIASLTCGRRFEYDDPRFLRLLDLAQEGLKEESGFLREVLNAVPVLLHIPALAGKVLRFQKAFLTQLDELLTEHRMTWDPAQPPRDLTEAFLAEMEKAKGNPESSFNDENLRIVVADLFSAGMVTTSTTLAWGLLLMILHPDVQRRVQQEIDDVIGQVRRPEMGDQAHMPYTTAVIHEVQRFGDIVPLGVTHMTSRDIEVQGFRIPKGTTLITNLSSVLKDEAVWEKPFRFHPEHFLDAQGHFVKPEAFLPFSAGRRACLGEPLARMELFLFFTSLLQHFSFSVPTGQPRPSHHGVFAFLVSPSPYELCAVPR
# Sequence of Phospholipid hydroperoxide glutathione peroxidase GPX4 (Homo sapiens) (P36969 whole entry, looked up): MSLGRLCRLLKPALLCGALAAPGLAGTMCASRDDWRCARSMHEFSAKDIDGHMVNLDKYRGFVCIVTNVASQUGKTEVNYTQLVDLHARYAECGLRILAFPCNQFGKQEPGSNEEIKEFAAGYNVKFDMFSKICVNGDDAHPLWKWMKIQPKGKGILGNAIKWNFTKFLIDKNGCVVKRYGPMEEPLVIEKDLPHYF
# Sequence of Calcium and integrin-binding protein 1 (Homo sapiens) (Q99828 whole entry, looked up): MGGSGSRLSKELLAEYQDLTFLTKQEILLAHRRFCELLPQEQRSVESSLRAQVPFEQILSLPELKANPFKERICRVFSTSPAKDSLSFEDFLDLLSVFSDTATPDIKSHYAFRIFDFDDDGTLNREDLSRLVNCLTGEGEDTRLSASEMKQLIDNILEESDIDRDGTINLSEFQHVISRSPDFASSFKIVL
# Sequence of Glutathione peroxidase 1 (Homo sapiens) (P07203 whole entry, looked up): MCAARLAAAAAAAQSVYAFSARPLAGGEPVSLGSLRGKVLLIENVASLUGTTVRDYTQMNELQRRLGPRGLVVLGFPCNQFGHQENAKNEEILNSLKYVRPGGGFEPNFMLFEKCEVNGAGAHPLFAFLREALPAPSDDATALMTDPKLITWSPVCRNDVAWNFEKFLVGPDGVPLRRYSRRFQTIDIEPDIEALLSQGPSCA
# Sequence of Luciferin 4-monooxygenase (Photinus pyralis) (P08659 whole entry, looked up): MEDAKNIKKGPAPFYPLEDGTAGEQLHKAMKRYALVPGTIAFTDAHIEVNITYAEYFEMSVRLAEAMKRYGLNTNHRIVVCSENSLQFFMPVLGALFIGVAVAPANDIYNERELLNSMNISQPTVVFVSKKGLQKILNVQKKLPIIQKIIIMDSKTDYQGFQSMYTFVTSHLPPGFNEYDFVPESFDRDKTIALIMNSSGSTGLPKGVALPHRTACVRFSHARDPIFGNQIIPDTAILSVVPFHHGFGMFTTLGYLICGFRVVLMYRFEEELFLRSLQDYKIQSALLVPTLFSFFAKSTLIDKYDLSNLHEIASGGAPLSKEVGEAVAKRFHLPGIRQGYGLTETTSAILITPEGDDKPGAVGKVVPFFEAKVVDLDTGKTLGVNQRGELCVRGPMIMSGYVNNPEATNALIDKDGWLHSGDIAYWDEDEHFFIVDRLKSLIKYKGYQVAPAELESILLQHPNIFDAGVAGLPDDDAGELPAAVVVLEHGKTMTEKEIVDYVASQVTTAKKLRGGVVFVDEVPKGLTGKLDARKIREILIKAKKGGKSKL
compound,measurement,setting,value
CCCCCn1cc(C(=O)Cc2ccccc2OC)c2ccccc21,Potency,[1],inactive
same,Potency,[2],inactive
same,Potency,[3],inactive
same,Potency,[4],inactive
same,Potency,[5],inactive
same,Potency,[6],inactive
same,outcome,[7],inactive
same,Potency,[8],inactive
same,Potency,[9],inactive
same,Potency,[10],inactive
same,max response,HaCat,-10.3%
same,max response,NIH3T3,-7.87%
same,Potency,C33A,inactive
same,Potency,CASKI,inactive
same,Potency,Es-2,inactive
same,Potency,HeLa,inactive
same,Potency,Hek293T,inactive
same,Potency,JEG-3,inactive
same,Potency,OV90,inactive
same,Potency,PA-1,inactive
same,Potency,SKOV3,inactive
same,Potency,Tov-21-G,inactive
same,Potency,Tov112D,inactive
CC1=CC(=O)[C@@H](O)[C@]2(C)C3[C@@H](O)[C@@H]4OC(=O)[C@@H]([C@H]4C)[C@]3(C)C(=O)[C@H](O)[C@@H]12 (stereo partly specified),Potency,[2],inactive
same,Potency,[3],inactive
same,Potency,[5],inactive
same,Potency,[6],inactive
same,outcome,[7],inactive
same,Potency,[8],inactive
same,Potency,[9],inactive
same,Potency,[10],inactive
same,Potency,NIH3T3,2.55 µM (active)
same,Potency,C33A,inactive
same,Potency,CAOV3,inactive
same,Potency,CASKI,inactive
same,Potency,HeLa,inactive
same,Potency,JEG-3,inactive
same,Potency,OV90,inactive
same,Potency,SKOV3,inactive
same,Potency,Tov-21-G,inactive
CCOP(=S)(OCC)SCSc1ccc(Cl)cc1,Potency,[11],inactive
same,max response,[12],-1.21%
same,Potency,[13],inactive
same,Potency,[4],9.52 µM (active)
same,max response,KB-3-1,-9.26%
same,Potency,astro,inactive
